Source: PubChem BioAssay (NCI)
The panel holds about 83,000 compounds, 20% with a hit somewhere; the sample as a whole holds those more often.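 Single-concentration screen, 48 h exposure, 96-well plates. Endpoint: percent growth. Below 10 = active.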 Values without a mark were called inactive. Active and inactive are the calls of the source.

test system: KM12 colon; assay: NCI-60 one-dose screen, 48 h (100 = growth as untreated, 0 = no growth, -100 = all killed); conditions: 10 µM

SMILES | growth
CCOc1ccc(Nc2nc3ccccc3nc2Nc2ccc(OCC)cc2)cc1 | 47.4%
O=c1cc(-c2ccccc2)oc2cc(OCCCCNCc3ccccc3)cc(O)c12 | 23.8%
Cc1ccc(C(C)C)cc1NC(=O)c1ccccc1N(C)C | 86.7%
CCCCSc1nc(Nc2ccc(/C(C)=N/NC(N)=S)cc2)c(C#N)c(-c2ccc(F)cc2)n1 | 60.2%
O=C(c1ccc(Cl)cc1)C1[C@H](c2ccccc2Br)[C@@H](c2ccccc2)NC12C(=O)Nc1ccccc12 (stereo partly drawn) | 15.2%
CC(=O)c1ccc(NC(=O)NCn2c(=O)[nH]c3ccccc3c2=O)cc1 | 103%
[2H]C([2H])([2H])Oc1ccc2ncc(C#Cc3cncc(C(=O)Nc4ccc(CN5CCN(C)CC5)c(C(F)(F)F)c4)c3)n2n1 | -94.1% (active)
O=C1Nc2cc(Cl)ccc2/C1=C/c1ccc(OCc2ccc(Br)cc2F)cc1 | -7.72% (active)
CCCCCCCCCCCCCCCCCCCC(=O)NCCc1c[nH]c2ccc(OC(=O)CCCC(=O)OCCOOCCOOCCOOCCOOCCOOCCOOCCOOCCOOCCOOCCOOCCOOCCOC)cc12 | 35.7%
C[C@H]1[C@H](C)CC[C@]2(COC(=O)CCC(=O)NCC#CCN3CCNCC3)CC[C@]3(C)C(=CC[C@@H]4[C@@]5(C)CCCNC(C)(C)[C@@H]5CC[C@]43C)[C@H]12 | 32.4%
COc1ccc2nc(Cl)c(-c3cc(-c4ccccc4)nc(N)n3)cc2c1 | -0.39% (active)
COc1ccc(CN2[C@H](C(=O)NCCCCCCC(=O)NO)Cc3c([nH]c4ccccc34)[C@H]2C2CC2)cc1 | 12.5%
CN1CCN(c2ccc(Nc3nc(NCCCNC(=O)c4ccccc4)c4sccc4n3)cc2)CC1 | 54.4%
C=C1CC[C@H](C(=C)C)[C@H]2C=C(C)C(=O)C3=C(C(=O)[C@@](C)(O)C3)[C@H]12 | -73.9% (active)
COc1ccc(N(C)c2cc(C#N)nc3ccccc23)cc1N | 9.27% (active)
COc1ccc(C(C)=C(c2ccc(OCCCN(C)C)cc2)c2ccc(OCCCN(C)C)cc2)cc1 | -85.5% (active)
CC1(c2ccccc2)NC(=O)N(CC(=O)Nc2ccc(C(=O)/C=C/c3ccc(Cl)cc3)cc2)C1=O (stereo not drawn) | -81.4% (active)
NC(=Nc1ccc(OCCCCCCCCn2ccnn2)cc1)c1ccccc1 | 18.2%
COC[C@@H](CC(C)C)N=C1N/C(=C\c2ccc3ncsc3c2)C(=O)N1C | 9.52% (active)

SMILES | growth
O=C(CSc1ccc(-c2ccc(Cl)cc2)nn1)Nc1ccc(Cl)c(C(F)(F)F)c1 | 43.3%
Cc1ccc(NC(=O)NCn2c(=O)[nH]c3ccccc3c2=O)cc1 | 98.9%
Cc1cc(C)cc(Oc2cccc(-c3c(C)nnn3C3CCN(CCN(C)C)CC3)n2)c1 | 37%
CC(=O)NCC1=C(C)C=C2C(=O)[C@](C)(O)C3(CC3)C(C)=C21 | -5.71% (active)
O=C(Nc1ccc(OCC(=O)c2ccccc2)cc1)Nc1ccc(Cl)c(C(F)(F)F)c1 | 1.99% (active)
CCOC(=O)c1c(CSc2ccccc2)n(C)c2cc(CN(C)C)c(O)c(CN(C)C)c12 | 40.4%
Cc1ccc(-c2cc(-c3cc4ccccc4nc3Cl)[nH]c(=O)n2)cc1 | -18.6% (active)
COc1ccc([C@H]2C(C(=O)c3ccc(Cl)cc3)C3(N[C@@H]2c2ccccc2)C(=O)Nc2ccc(Br)cc23)cc1 (stereo partly drawn) | -5.82% (active)
O=C(CS(=O)(=O)c1oc(-c2ccc(Cl)cc2)nc1S(=O)(=O)c1ccc(Cl)cc1)N1CCOCC1 | 55.8%
COc1ccc(C=CC(=O)c2ccc(-n3c(C)nc4c(cnn4-c4ccccc4)c3=O)cc2)cc1 | 31.6%
O=C1Nc2ccc(Cl)cc2/C1=C/c1cccc(OCc2ccccc2)c1 | 38.9%
CN(C)c1ccc(/C=C/C(=O)c2ccc(NC(=O)CN3C(=O)NC(C)(c4ccccc4)C3=O)cc2)cc1 (stereo not drawn) | 23.7%
COc1cccc(C(N)=Nc2ccc(OCCCCCCn3cncn3)cc2)c1 | 18.6%
CN1CCN(Cc2ccc(C(=O)Nc3cccc(Nc4ccc5cc(O)ccc5n4)c3)cc2C(F)(F)F)CC1 | -48% (active)
Nc1nnc(-c2c[nH]c3ccc(F)cc23)c(-c2c[nH]c3ncccc23)n1 | 49.5%
C/C(=C\CC/C=C(\C)CC/C=C(\C)CC[C@@H](O)C(C)(C)O)CC/C=C(\C)CC[C@@H](O)C(C)(C)O | 25.5%
Cc1ccc(-c2ccc(SCC(=O)Nc3ccc(Cl)c(C(F)(F)F)c3)nn2)cc1 | 24.7%
CN1CCN(c2ccc(Nc3nc(NCCCNC(=O)c4ccc(F)cc4)c4sccc4n3)cc2)CC1 | 53.7%
C#Cc1ccc(S(=O)(=O)Nc2cccc(-c3csc(NC(C)=O)n3)c2)cc1 | 69.4%
